Measured values taken from PubChem BioAssay (NCATS).
Several values for one entry are separate records, joined by “and”; a condition that tells them apart may be missing. Identical values can stand only once. Records with an inconclusive call do not appear. Activity calls are given as the source filed them. Unless noted, calls follow the shape of the dose curve; as a rule, active = well fitted curve in the direction sought with a large enough effect; inconclusive = small, poorly fitted or top-dose-only effect, or another doubt; inactive = no such curve, though single readings can be large; an effect the other way counts as inactive or inconclusive.

Tests used:
[1] = molecular target: Thyroid hormone receptor beta (Homo sapiens) (UniProt P10828); assay: qHTS assay for small molecule antagonists of thyroid hormone receptor beta signaling (AID 588547; active = well fitted inhibition curve with a large enough effect in the signal ratio, with a control signal flat, not every such curve was filed as active; the % refers to the signal ratio;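 also: cells stimulated with 0.4 nM T3 agonist during compound exposure; % is scaled to controls: 0 for no effect and ±100 for the full control effect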); settings: TR-UAS-bla HEK293, beta-lactamase ratio, antagonist mode, 18 h
Method in brief: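 Inhibition of T3-driven (0.4nM final) beta-lactamase reporter activity was measured over 0.59 nM to 92 uM compound after 18 h at 37 C. The cells were GripTite HEK293 TR-UAS-bla in charcoal/dextran-stripped serum, with CCF4 ratio read-out and IC50 from Hill fits.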

[2] = molecular target: Voltage-gated inwardly rectifying potassium channel KCNH2 (Homo sapiens) (UniProt Q12809); assay: qHTS Assay for Small Molecule Inhibitors of the Human hERG Channel Activity (AID 588834); settings: U2OS BacMam hERG, FluxOR thallium flux fluorescence; series mostly up to 46.1 µM;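 also: top concentration of the series differs between compounds; % is scaled to controls: 0 for no effect and ±100 for the full control effect; lower thallium flux fluorescence means stronger hERG block; nearly all actives have a fitted effect of over 50% in size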
Method in brief: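 Homogeneous FluxOR thallium flux assay using hERG-expressing U2OS cells (BacMam). Compound treatment about 10 minutes preceded stimulation; reduced fluorescence taken as channel block.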

[3] = molecular target: Luciferin 4-monooxygenase (Photinus pyralis) (UniProt P08659); assay: Biochemical firefly luciferase enzyme assay for NPC (AID 624030);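 also: purified P. pyralis luciferase at 10 nM with luciferin and ATP substrate; 0% = DMSO and -100% = full luciferase inhibition by PTC124 control; nearly all actives have a fitted effect of over 70% in size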; settings: purified P. pyralis luciferase, luminescence, 5 min; series mostly up to 58.6 µM
Method in brief: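 Direct inhibition of firefly luciferase enzyme (10 nM final, 50 mM Tris Acetate) assessed by luminescence within 5 minutes. Percent activity scaled between DMSO and PTC124 positive control, with concentration-effect curves classified by fit quality and response.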

[4] = S16 Schwann cell viability assay (CellTiter-Glo assay) (AID 624031); settings: S16 rat Schwann cells viability, 24 h; series mostly up to 57.5 µM;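 also: native untransfected S16 rat Schwann cells; cellular ATP luminescence as a viability measure; plate controls were DMSO-treated cells for no effect and cell-free wells for full effect; nearly all actives have a fitted effect of over 70% in size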
Method in brief: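 Rat S16 Schwann cells without reporter constructs received compound or DMSO for 24 h at 37 °C under 5% CO2. Cellular ATP was then quantified by CellTiter-Glo luminescence, with vehicle wells defined as 0% activity and cell-free wells as reference.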

[5] = molecular target: Glutaminase kidney isoform, mitochondrial (Homo sapiens) (UniProt O94925); assay: qHTS for Inhibitors of Glutaminase (GLS): LOPAC Validation (AID 624146); settings: glutaminase enzyme activity inhibition; series mostly up to 46.1 µM;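 also: glutamate product detected by oxidase and peroxidase coupled Amplex red fluorescence gain; % is scaled to controls: 0 for no effect and ±100 for the full control effect; nearly all actives have a fitted effect of over 60% in size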
Method in brief: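 Enzyme dispensed in phosphate buffer (45 mM, pH 8.2, 0.02% Tween-20), compounds pinned in, then 1 mM L-glutamine solution and the glutamate oxidase–HRP–Amplex Red mix added; fluorescence read immediately and again after 30 min at room temperature.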

[6] = qHTS of Trypanosoma Brucei Inhibitors: LOPAC Validation (AID 624147); settings: purified enzyme assay, luminescence, 45 min; series mostly up to 57.5 µM; also: 0% is about no effect
Method in brief: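 ADP (130 uM final) triggers the TbPYK reaction after compound addition; incubation is 45 min at room temperature. Kinase-Glo Plus is then added and luminescence imaged. Normalized data are fitted to concentration-effect curves.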

[7] = qHTS of Nrf2 Activators: LOPAC Validation (AID 624149); settings: Nrf2/ARE reporter cell assay; series mostly up to 46.1 µM; also: 0% is about no effect
Method in brief: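 AREc32_Fluc cells, 1000/well, OPTI-MEM + 5% FBS, o/n 37 deg C 5% CO2; compound pin-transfer, 24 hr 37 deg C; Steady-Glo 30 min RT, luminescence read.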

[8] = HTS Assay for Allosteric Antagonists of the Human D2 Dopamine Receptor: Hit Validation in HTRF (AID 624455); settings: Cells stably expressing D1 dopamine receptor, inhibition mode; series mostly up to 46.1 µM; also: potency is read from the fitted curve at half-maximal effect
Method in brief: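 HTRF read-out; cells stably expressing D1 receptor; hits scored for inhibition of D1-mediated response. Primary screen: calcium flux, force-coupled inducible Hek293 Trex D2 line, antagonism vs EC80 dopamine.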

[9] = qHTS assay for small molecule agonists of the antioxidant response element (ARE) signaling pathway (AID 651741; active = well fitted activation curve with a large enough effect in the signal ratio; the % refers to the signal ratio; also: potency is read from the fitted curve at half-maximal effect; as to activation: % of control where 0% means no effect); settings: HepG2 ARE-bla reporter, beta-lactamase FRET ratio, 16 h; series mostly up to 96 µM
Method in brief: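 Agonist activity is measured as ARE-driven beta-lactamase expression in a stable HepG2 reporter line, using 16 h compound treatment at 37 C and a FRET substrate fluorescence readout after 2 h.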

[10] = S16 Schwann cell PMP22 intronic element firefly luciferase assay (AID 624032); settings: S16 rat Schwann cells, PMP22 element FLuc, 24 h; series mostly up to 57.5 µM; also: nearly all actives have a fitted effect of over 30% in size; also: potency is read from the fitted curve at half-maximal effect
Method in brief: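 Luciferase reporter of PMP22 intronic-element expression in stably transfected S16 rat Schwann cells, read by ONE-Glo luminescence after 24 h compound exposure at 37 C. Activity scaled between DMSO (0%) and positive-control PTC124; concentration-effect curves quality-classified.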

[11] = S16 Schwann cell PMP22 intronic element beta-lactamase assay (AID 624044; calls by dose curve;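 also: 0% = DMSO and -100% = potassium clavulanate positive control; nearly all actives have a fitted effect of over 15% in size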); settings: S16 rat Schwann cells, PMP22 element beta-lactamase FRET, 24 h; series mostly up to 38.3 µM
Method in brief: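 Beta-lactamase reporter under a PMP22 intronic regulatory element in stable S16 rat Schwann cells; 24 h compound exposure. 460 nm blue signal normalized between DMSO (0%) and potassium clavulanate, with 535 nm FRET tracking viability; curves classed by r2 and response.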

[12] = molecular target: Glucagon-like peptide 1 receptor (Homo sapiens) (UniProt P43220); assay: qHTS of GLP-1 Receptor Agonists: LOPAC Validation (AID 624148); settings: GLP-1R agonist cell assay; series mostly up to 46.1 µM;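 also: luminescence from a luciferase reporter switched on by cAMP; 0% is about no effect; higher luminescence signal means agonism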
Method in brief: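 Agonism scored as increased luciferase luminescence driven by cAMP in HEK293 clones carrying GLP-1R. Cells settled 12 hours, received compound for 4-6 hr at 37 deg C, 5% CO2, and were read after 12 min detection reagent at RT.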

[13] = qHTS assay for small molecule activators of the p53 signaling pathway (AID 651743; active = well fitted activation curve with a large enough effect in the signal ratio, not every such curve was filed as active; the % refers to the signal ratio; also: potency is read from the fitted curve at half-maximal effect; as to activation: % of control where 0% means no effect); settings: HCT-116 p53RE-bla, beta-lactamase FRET ratio, 16 h; activation: stronger effect = higher value
Method in brief: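 A beta-lactamase reporter under p53 response element control, stably carried by HCT-116 cells, reported pathway activation. Test compounds were applied for 16 hours at 37 C, and fluorescence was measured 2 hours after adding the B/G FRET substrate.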

[14] = Cytotoxicity counterscreen for NFkB agonists and antagonists (AID 624476); settings: NFkB reporter cell line viability counterscreen; series mostly up to 46.1 µM; also: % is scaled to controls: 0 for no effect and ±100 for the full control effect
[15] = qHTS Assay for Identification of Small Molecule Agonists for NFkB Signaling Pathway. (AID 624478); settings: NFkB pathway reporter cell assay, agonist mode, cells co-stimulated with 10 pM TNF alpha; series mostly up to 46.1 µM;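 also: compounds tested together with TNF alpha at its EC50 of 10 pM; 0% is about no effect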
Method in brief: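 Read-out: 460/530 nm emission at 405 nm excitation after 2 h LiveBLAzer loading; ME-180 NFkB-bla reporter cells exposed 5 h at 37 C to compounds with 10 pM TNF alpha final.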

[16] = qHTS Assay for Identification of Small Molecule Antagonists for NFkB Signaling Pathway. (AID 624479; calls by dose curve; also: % is scaled to controls: 0 for no effect and ±100 for the full control effect); settings: NFkB pathway reporter cell assay, antagonist mode; series mostly up to 38.3 µM
[17] = Cell Proliferation Assay against the HBL1 Cell Line (AID 651646); settings: HBL1 DLBCL cells; at 46.1 µM (top of the series) unless noted;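 also: cells exposed to compound for 48 h before reading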
Method in brief: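 CellTiter-Glo luminescence after 48 h compound exposure at 37C gives percent activity, with DMSO as 100% and 9.2 uM bortezomib final as 0%. Cells: 500 log-phase HBL1 per well, RPMI plus 5% FBS.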

[18] = Cell Proliferation Assay against the TMD8 Cell Line (AID 651645); settings: TMD8 DLBCL cell line proliferation/viability; at 46.1 µM (top of the series) unless noted;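 also: cells exposed to compound for 48 h before reading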
Method in brief: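 Cell viability of the ABC DLBCL line TMD8 is measured by CellTiter-Glo luminescence following a 48-hour incubation with compound. Percent activity uses DMSO as 100% and 9.2 uM bortezomib (final) as 0%.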

[19] = Cell Proliferation Assay against the TMD8 Cell Line (Caspase readout at 8 hrs) (AID 651713); settings: TMD8 lymphoma cells, caspase activation luminescence; series mostly up to 46.1 µM;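 also: 0% = DMSO and 100% = 9.2 µM bortezomib caspase signal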
Method in brief: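 Apoptosis readout: caspase 3/7 luminescence (Caspase-Glo), 15 min RT. Cells: TMD8, 500/well, RPMI + 5% FBS, no phenol red. Exposure 8 h, 37C. % activity vs DMSO = 0, bortezomib 9.2 uM final = 100.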

Sequence of Voltage-gated inwardly rectifying potassium channel KCNH2 (Homo sapiens) (Q12809 whole entry, looked up): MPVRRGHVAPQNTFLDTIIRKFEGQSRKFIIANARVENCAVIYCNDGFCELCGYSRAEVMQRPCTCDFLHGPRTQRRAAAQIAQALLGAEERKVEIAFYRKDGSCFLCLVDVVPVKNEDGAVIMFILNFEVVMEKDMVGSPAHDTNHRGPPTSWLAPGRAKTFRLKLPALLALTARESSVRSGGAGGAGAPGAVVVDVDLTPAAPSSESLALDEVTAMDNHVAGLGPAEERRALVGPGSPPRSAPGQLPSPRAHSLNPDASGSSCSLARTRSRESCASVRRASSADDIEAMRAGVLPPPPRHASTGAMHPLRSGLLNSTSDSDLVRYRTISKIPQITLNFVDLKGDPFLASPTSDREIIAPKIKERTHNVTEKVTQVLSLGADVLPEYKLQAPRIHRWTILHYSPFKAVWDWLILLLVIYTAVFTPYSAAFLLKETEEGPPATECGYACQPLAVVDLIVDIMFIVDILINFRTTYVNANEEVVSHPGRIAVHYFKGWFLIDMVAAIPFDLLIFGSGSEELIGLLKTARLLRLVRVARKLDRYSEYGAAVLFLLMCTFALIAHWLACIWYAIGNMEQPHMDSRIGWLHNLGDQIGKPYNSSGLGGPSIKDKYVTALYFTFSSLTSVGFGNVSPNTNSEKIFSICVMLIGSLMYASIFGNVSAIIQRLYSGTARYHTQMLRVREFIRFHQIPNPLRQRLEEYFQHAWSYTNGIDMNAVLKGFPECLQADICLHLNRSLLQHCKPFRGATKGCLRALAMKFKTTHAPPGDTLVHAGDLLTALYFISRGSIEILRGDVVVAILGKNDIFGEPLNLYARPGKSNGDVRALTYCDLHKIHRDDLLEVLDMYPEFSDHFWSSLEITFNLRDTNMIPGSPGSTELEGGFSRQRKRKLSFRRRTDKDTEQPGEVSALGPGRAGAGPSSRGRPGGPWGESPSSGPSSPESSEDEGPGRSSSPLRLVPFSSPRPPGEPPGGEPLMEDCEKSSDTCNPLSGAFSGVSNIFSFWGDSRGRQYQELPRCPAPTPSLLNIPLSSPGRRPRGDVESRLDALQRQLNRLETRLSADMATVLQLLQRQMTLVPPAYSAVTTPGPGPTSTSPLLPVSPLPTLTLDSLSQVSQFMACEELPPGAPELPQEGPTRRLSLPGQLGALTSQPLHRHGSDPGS
Sequence of Glutaminase kidney isoform, mitochondrial (Homo sapiens) (O94925 whole entry, looked up, canonical isoform): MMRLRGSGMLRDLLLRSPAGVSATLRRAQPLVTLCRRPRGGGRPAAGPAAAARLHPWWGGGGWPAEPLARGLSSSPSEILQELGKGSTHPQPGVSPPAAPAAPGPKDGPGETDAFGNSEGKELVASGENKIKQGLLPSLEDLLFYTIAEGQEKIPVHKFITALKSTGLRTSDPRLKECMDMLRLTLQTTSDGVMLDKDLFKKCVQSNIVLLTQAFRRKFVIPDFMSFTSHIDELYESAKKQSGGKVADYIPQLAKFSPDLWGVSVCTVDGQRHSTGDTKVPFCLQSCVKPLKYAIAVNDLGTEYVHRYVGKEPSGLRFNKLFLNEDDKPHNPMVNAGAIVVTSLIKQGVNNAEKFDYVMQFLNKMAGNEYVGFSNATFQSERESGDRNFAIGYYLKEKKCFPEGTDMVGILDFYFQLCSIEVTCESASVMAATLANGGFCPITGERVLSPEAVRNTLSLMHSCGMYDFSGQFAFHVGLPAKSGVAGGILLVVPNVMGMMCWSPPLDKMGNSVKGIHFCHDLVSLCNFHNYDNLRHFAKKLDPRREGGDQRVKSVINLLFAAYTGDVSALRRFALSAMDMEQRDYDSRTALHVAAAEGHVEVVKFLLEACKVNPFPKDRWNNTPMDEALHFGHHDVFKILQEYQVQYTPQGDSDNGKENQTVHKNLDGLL
Sequence of Luciferin 4-monooxygenase (Photinus pyralis) (P08659 whole entry, looked up): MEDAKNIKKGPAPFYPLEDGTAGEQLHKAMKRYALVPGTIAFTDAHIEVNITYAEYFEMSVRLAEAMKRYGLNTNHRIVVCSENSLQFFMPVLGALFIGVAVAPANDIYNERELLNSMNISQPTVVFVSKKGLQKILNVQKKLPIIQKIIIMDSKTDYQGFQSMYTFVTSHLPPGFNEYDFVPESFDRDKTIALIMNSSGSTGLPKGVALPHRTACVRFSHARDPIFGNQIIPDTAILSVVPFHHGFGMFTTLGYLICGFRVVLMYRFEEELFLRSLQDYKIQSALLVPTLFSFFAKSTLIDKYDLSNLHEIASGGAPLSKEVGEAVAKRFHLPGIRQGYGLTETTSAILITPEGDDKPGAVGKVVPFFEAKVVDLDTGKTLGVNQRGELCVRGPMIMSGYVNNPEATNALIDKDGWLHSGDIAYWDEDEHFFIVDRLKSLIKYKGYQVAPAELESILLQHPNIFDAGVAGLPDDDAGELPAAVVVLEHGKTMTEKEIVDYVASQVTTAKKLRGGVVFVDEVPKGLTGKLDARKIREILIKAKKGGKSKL
Sequence of Thyroid hormone receptor beta (Homo sapiens) (P10828 whole entry, looked up): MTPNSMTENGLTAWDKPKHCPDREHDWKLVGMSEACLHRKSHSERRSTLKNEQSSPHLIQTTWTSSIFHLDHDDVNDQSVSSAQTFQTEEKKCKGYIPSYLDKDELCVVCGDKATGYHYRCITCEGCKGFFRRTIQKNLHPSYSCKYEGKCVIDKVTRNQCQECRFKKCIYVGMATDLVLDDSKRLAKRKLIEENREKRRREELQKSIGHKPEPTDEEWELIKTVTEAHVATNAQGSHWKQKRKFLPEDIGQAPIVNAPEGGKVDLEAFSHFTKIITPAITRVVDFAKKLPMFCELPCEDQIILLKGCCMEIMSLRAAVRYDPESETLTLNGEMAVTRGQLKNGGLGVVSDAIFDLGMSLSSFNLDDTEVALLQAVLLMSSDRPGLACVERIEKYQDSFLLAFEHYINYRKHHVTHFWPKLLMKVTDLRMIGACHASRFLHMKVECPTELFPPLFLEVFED
Sequence of Glucagon-like peptide 1 receptor (Homo sapiens) (P43220 whole entry, looked up): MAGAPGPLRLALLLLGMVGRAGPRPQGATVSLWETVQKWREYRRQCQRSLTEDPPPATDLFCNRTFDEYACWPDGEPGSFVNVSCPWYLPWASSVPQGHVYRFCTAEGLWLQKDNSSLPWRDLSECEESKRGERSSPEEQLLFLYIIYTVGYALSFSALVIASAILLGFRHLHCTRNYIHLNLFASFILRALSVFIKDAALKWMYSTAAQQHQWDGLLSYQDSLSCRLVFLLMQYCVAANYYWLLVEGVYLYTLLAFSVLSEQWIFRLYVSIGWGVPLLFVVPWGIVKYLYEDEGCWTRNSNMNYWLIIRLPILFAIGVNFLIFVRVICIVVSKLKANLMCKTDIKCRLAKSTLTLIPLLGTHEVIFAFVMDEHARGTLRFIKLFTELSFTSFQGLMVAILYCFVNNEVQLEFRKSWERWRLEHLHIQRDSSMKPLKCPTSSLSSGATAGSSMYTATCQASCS

CNC[C@H](O)c1cccc(O)c1
inactive: activity change % (negative = inhibition) [1] 16.7% | Potency [2] | Potency [3] | Potency [4] | outcome [5] | outcome [6] | outcome [7] | Potency [9]
active: Potency [8] 1.84 µM

O=C1CCC(N2C(=O)c3ccccc3C2=O)C(=O)N1 (stereo unspecified)
inactive: activity change % (negative = inhibition) [1] 4.95% | Potency [2] | Potency [3] | Potency [4] | Potency [10] | outcome [11] | outcome [5] | outcome [6] | outcome [12] | outcome [7] | Potency [8] | Potency [9] | activation [13] -2.08%

COc1ccc2nc(S(=O)Cc3ncc(C)c(OC)c3C)[nH]c2c1 (stereo unspecified)
active: Potency [9] 27.3 µM
89.4%: viability, percent of control [17]
inactive: activity change % (negative = inhibition) [1] -6.03% | Potency [2] | Potency [4] | Potency [10] | outcome [11] | Potency [14] | outcome [15] | Potency [16]

O=NN(CCCl)C(=O)NCCCl
inactive: activity change % (negative = inhibition) [1] 11.9% | Potency [2] | Potency [3] | Potency [4] | Potency [10] | outcome [5] | outcome [6] | outcome [12] | outcome [7] | Potency [8] | activation [13] 14.7%

Cc1[nH]c(=O)c(C#N)cc1-c1ccncc1
inactive: activity change % (negative = inhibition) [1] -2.81% | Potency [3] | Potency [4] | outcome [5] | outcome [6] | outcome [12] | outcome [7] | Potency [8] | Potency [9] | activation [13] -6.25%

CC(C)NCC(O)COc1ccc(COCCOC(C)C)cc1 (stereo unspecified)
inactive: Potency [2] | Potency [3] | Potency [4] | Potency [10] | outcome [5] | outcome [6] | outcome [12] | outcome [7] | Potency [8]

Cc1cnc(NC(=O)C2=C(O)c3ccccc3S(=O)(=O)N2C)s1
inactive: Potency [2] | Potency [3] | outcome [5] | outcome [6] | outcome [7] | Potency [8]

C#Cc1cccc(Nc2ncnc3cc(OCCOC)c(OCCOC)cc23)c1
58%: viability (% of control) [18]
74.6%: viability, percent of control [17]
inactive: Potency [2] | Potency [3] | Potency [10] | outcome [11] | outcome [15] | Potency [19]

CC(C)(C)NCC(O)c1ccc(O)c(CO)c1 (stereo unspecified)
inactive: Potency [2] | Potency [3] | Potency [4] | outcome [5] | outcome [6] | Potency [8]

Cn1cnc([N+](=O)[O-])c1Sc1ncnc2nc[nH]c12
active: Potency [9] 27.3 µM and 37.6 µM | Potency [13] 25.1 µM and 28.2 µM
inactive: activity change % (negative = inhibition) [1] 18.7% | Potency [2] | Potency [3] | Potency [4] | outcome [5] | outcome [6] | outcome [12] | outcome [7] | Potency [8]

Clc1cccc(Cl)c1NC1=NCCN1
inactive: Potency [2] | Potency [3] | Potency [4] | Potency [10] | outcome [5] | outcome [6] | outcome [12] | outcome [7] | Potency [8]

Nc1ccc(S(=O)(=O)Nc2ccnn2-c2ccccc2)cc1
inactive: Potency [2] | Potency [3] | Potency [4] | Potency [10] | outcome [11] | outcome [5] | outcome [6] | outcome [12] | outcome [7] | Potency [8]

CCCCNc1cc(C(=O)O)cc(S(N)(=O)=O)c1Oc1ccccc1
inactive: Potency [2] | Potency [3] | Potency [4] | Potency [10] | outcome [11] | outcome [5] | outcome [6] | outcome [12] | outcome [7] | Potency [8]

NC(=O)c1cnccn1
inactive: Potency [2] | Potency [3] | Potency [4] | Potency [10] | outcome [5] | outcome [6] | outcome [12] | outcome [7] | Potency [8] | Potency [9] | activation [13] 0.545% and -2.21%

O=c1[nH]cnc2[nH]ncc12
inactive: activity change % (negative = inhibition) [1] 5.35% | Potency [2] | Potency [3] | Potency [4] | Potency [10] | outcome [5] | outcome [6] | outcome [12] | outcome [7] | Potency [8]

NC[C@H](O)c1ccc(O)c(O)c1
inactive: activity change % (negative = inhibition) [1] 13.6% | Potency [2] | Potency [3] | Potency [4] | outcome [11] | outcome [5] | outcome [6] | outcome [7]
active: Potency [10] 9.07 µM | Potency [8] 0.291 µM

NS(=O)(=O)c1cc2c(cc1Cl)NC=NS2(=O)=O
inactive: activity change % (negative = inhibition) [1] -11.5% | Potency [2] | Potency [3] | Potency [4] | Potency [10] | outcome [11] | outcome [5] | outcome [6] | outcome [12] | outcome [7] | Potency [8] | Potency [9] | activation [13] -2.13%

CC(C[N+](C)(C)C)OC(N)=O (stereo unspecified)
inactive: Potency [2] | Potency [3] | Potency [4] | Potency [10] | outcome [5] | outcome [6] | outcome [12] | outcome [7] | Potency [8]
